Screening results (PubChem BioAssay)
Only some compounds are listed: those with a hit (about 6.5% of all), similar ones and a draw of the others.
HCMV antiviral: inhibitors of human cytomegalovirus | HFF cells, HCMV-luciferase reporter, 72 h; stronger effect = lower value | activity change, negative = inhibition, % at 57.5 µM | actives 4.5% (n = 410,000) | AID 1259415; in the data active means activity change below about -60%; inconclusive means no clear call, values can overlap the other calls; inactive means above about -39%
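Two-dose cell screen: HFF monolayers treated with compounds and infected with luciferase-expressing HCMV at 1 PFU/cell, 72 h at 37C, then lysed for luciferase measurement.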
MARV entry inh: inhibitors of Marburg virus binding or cell entry. Marburg virus pseudotyped entry inhibition, cell reporter. Potency, µM (highest dose often 37.8 µM), for the others: at the highest dose activity change, negative = inhibition, most hits filed as inhibitors. actives 1.8% (n = 300,000); calls by dose curve; tested in HEK293 cells; further: potency means the concentration at half of the fitted maximal effect
VACV Venus inh: vaccinia inhibition (Venus reporter). Vaccinia virus Venus reporter expression, fluorescence. Potency, µM (top dose mostly 36.5 µM), inactives show at the top dose activity change, negative = inhibition, most hits filed as inhibitors. actives 0.46% (n = 330,000); calls by dose curve; tested in A549 cells; further: potency means the concentration at half of the fitted maximal effect; nearly all actives have a fitted effect of over 30% in size
VACV mCherry inh: inhibitors of vaccinia virus infection (mCherry reporter signal) | Potency, µM (top dose mostly 36.5 µM), for the others: top-dose activity change, negative = inhibition, usual class: inhibitors | Vaccinia virus mCherry reporter infection, fluorescence | actives 0.63% (n = 310,000); calls by dose curve; tested in A549 cells; further: potency means the concentration at half of the fitted maximal effect; nearly all actives have a fitted effect of over 35% in size
LASV entry inh: Lassa virus entry inhibition; Lassa virus pseudotype entry inhibition, cell reporter; Potency, µM (highest dose often 37.9 µM), without a hit: at the top dose activity change, negative = inhibition, hits mostly inhibitors; actives 1.2% (n = 300,000); AID 540256; calls by dose curve; tested in HEK293 cells; further: potency means the concentration at half of the fitted maximal effect; nearly all actives have a fitted effect of over 50% in size
FMDV inh: foot and mouth disease virus antiviral activity | FMDV antiviral cell-based qHTS | Potency, µM (titrated, usually from 57.9 µM), inactives show at the highest dose activity change, negative = inhibition, usual class: inhibitors | actives 1.2% (n = 410,000) | AID 1159524; calls by dose curve; tested in HEK293T cells; further: read-out not given here; potency means the concentration at half of the fitted maximal effect; nearly all actives have a fitted effect of over 45% in size
An asterisk follows results filed as active; i = inactive; ? = inconclusive; nt = no result shown; ! = repeats disagree; [ ] = dose if it differs, or a comment. On the % scale 0 is the no-effect control and ±100 the full control effect.

SMILES	HCMV antiviral	MARV entry inh	VACV Venus inh	VACV mCherry inh	LASV entry inh	FMDV inh
Cc1ccccc1OCC(O)CN(Cc1ccccc1O)C1CCCCC1 (centres undefined)	?	11.2µM*	?	-23.6%	-16.3%[46.1 µM]	23.7%
COc1ccccc1CCNC(=O)CCCn1c(=O)c2cccn2c2cccnc21	-1.3	5.5%[46.1 µM]	-12.1%	-8.7%	3.4%[46.1 µM]	-23.0%
Cc1noc(C)c1C(=O)NCc1ccccc1F	-68.9*	-7.5%	-13.3%	i	0.0%	9.7%
CCC1N=C(SC)NC(C)=C1C(=O)c1ccccc1 (centres undefined)	-68.6*	-24.2%	nt	nt	?	-8.9%
Cc1ccc(OCCCCN2CCC(C)CC2)c(Br)c1	-66.5*	14.6µM*	-14.7%	i	?	-10.4%
CCCCNC(=O)c1nc2cc(C)c(C)cc2nc1-c1cccc(OC)c1	18.9	nt	nt	nt	nt	nt
CCOC(=O)N1CCN(c2ccccc2O)CC1	-18.7	-5.8%	-13.6%	-17.6%	21.1%	-10.6%
CN1CCN(C(=O)c2ccc(S(=O)(=O)N(C)c3ccccc3)cc2)CC1	-19.2	nt	-0.3%	-2.3%	nt	-25.8%
Cc1c(NS(=O)(=O)c2ccccc2)cc(C(C)C)c(O)c1S(=O)(=O)c1ccc(Cl)cc1	-37.1	11.2µM*	-8.2%	1.9%	-19.3%[46.1 µM]	-2.6%
O=C(c1cccn1-c1nnc(N2CCCC2)s1)N1CCN(c2ccc(F)cc2)CC1	0.0	nt	0.1%	-11.9%	13.9%[46.1 µM]	-7.9%
CCc1ccc(NC(=O)CSC2=C(C#N)C(c3ccco3)C3=C(CCCC3=O)N2)cc1 (centres undefined)	-9.6	-28.9%	-17.2%	-20.8%	?	-15.2%
Cc1ccc(C)c(N2CCN(C(=O)CCCOc3cc(=O)n(C)c4ccccc34)CC2)c1	55.7	?	nt	nt	?	25.1µM*
Cn1cc[n+](C)c1P(=S)(c1ccccc1)c1ccccc1	-9.7	nt	-6.1%	i	nt	-10.0%
COc1ccccc1N1CCN(c2ncnc3c2cnn3-c2ccc(C)cc2)CC1	?	nt	5.1%	-5.7%	?	?
COCCN1C(=O)c2oc3cc(C)cc(C)c3c(=O)c2C1c1cccc(O)c1 (centres undefined)	-4.5	-23.9%[46.1 µM]	-1.9%	-2.4%	6.5%[46.1 µM]	-8.7%
Cc1ccccc1OCC(=O)O/N=C(\N)Cc1cccs1	14.1	23.0%	-1.6%	i	-21.7%	nt
CCCCS(=O)(=O)/C=C\C1C2C=CC(C2)C1S(=O)(=O)CCCC (centres undefined)	-4.4	0.6%	-8.2%	nt	?	2.5%
O=C(c1ccc2nc[nH]c2c1)N1CCN(c2ncc(C(F)(F)F)cc2Cl)CC1	-70.0*	-29.0%	?	?	-23.9%	?
CC(C)c1ccc(S(=O)(=O)NCc2ccc3c(c2)CCN3C(=O)c2ccccc2)cc1	-66.2*	nt	-18.4%	-13.8%	?	-19.4%
C[C@H](CO)N1C[C@H](C)[C@@H](CN(C)C(=O)Nc2ccccc2)OCc2cn(nn2)CCCC1=O	-1.4	nt	nt	nt	nt	nt
CC(C)NC(=O)N(C)C[C@@H]1OCc2cn(nn2)CCCC(=O)N([C@@H](C)CO)C[C@H]1C	2.3	nt	nt	nt	nt	nt
CCCc1c(C(=O)N/N=C(\C)c2ccccn2)nnn1-c1nonc1N	-97.7*	nt	?	0.891µM*	nt	-21.9%
CCOc1ccc2c(c1)OC(c1ccc(C)cc1)(C(F)(F)F)NC2=O (centres undefined)	-83.0*	-26.3%	?	?	?	-1.7%
COc1ccc(CCN(C)Cc2ccc(C(=O)Nc3ccccc3)cc2)cc1OC	-73.2*	?	-26.6%	i	?	-24.5%
Cc1ccc(Cn2ncc3c(NCCN(C)C)ncnc32)cc1	-39.8	nt	nt	nt	nt	-7.2%
SMILES	HCMV antiviral	MARV entry inh	VACV Venus inh	VACV mCherry inh	LASV entry inh	FMDV inh
O=C(NC1CCCCC1)c1nnc2n1CCN(C(=O)c1ccc3occc3c1)C2	-13.5	nt	nt	nt	nt	nt
Cc1nc(N=C(N)N)nc2ccccc12	-81.0*	?	-17.3%	-17.3%	?	?
COC(=O)[C@H]1[C@H](CO)[C@H]2Cn3c(ccc(Br)c3=O)[C@H]2N1Cc1ccccc1Cl	7.2	nt	nt	nt	nt	nt
S=C(NCc1ccc2c(c1)OCO2)Nc1ccc(-c2nc3ccccc3[nH]2)cc1	-61.3*	?	-28.7%	-18.7%	-11.8%	?
COc1ccc(CCNC(=O)C2CCCN(Cc3nc(-c4ccccc4C)oc3C)C2)cc1OC (centres undefined)	-21.3	?	nt	nt	-26.3%	?
COc1cc(NC(=O)COc2cccc3c2OC(C)(C)C3)cc(OC)c1OC	-38.5	nt	nt	nt	nt	22.4µM*
COc1ccc(C)cc1NS(=O)(=O)c1ccc(NC(=O)CN(c2cc([N+](=O)[O-])ccc2C)S(C)(=O)=O)cc1	-35.3	3.66µM*	?	-29.9%	?	-12.7%
O=C(CN(c1cccc([N+](=O)[O-])c1)S(=O)(=O)c1ccccc1)NCc1ccccc1	-32.1	-7.4%	-3.7%	i	-2.0%	14.9%
CC1CC(C)C(=O)C(C(CC2CC(=O)NC(=O)C2)OC(=O)CC(=O)c2ccccc2)C1 (centres undefined)	-98.0*	?	1.78µM*	3.98µM*	?	-24.1%
c1ccc(-c2nnc(-c3ccccn3)nn2)nc1	65.7	nt	-8.9%	?	nt	?
COc1ccc2oc(=O)c(C(=O)NCc3ccccc3)cc2c1	-13.5	-5.9%[46.1 µM]	-3.2%	i	24.8%[46.1 µM]	1.8%
CCOc1ccc(S(=O)(=O)N2CCN(C(=O)c3ccc(Cl)c(S(=O)(=O)N4CCOCC4)c3)CC2)cc1	-60.3*	nt	nt	nt	nt	?
COc1ccc2c(c1OC)CN1CCc3cc4c(cc3C1C2)OCO4 (centres undefined)	-87.2*	?	-20.0%	-15.4%	?	?
CCc1cccc(NS(=O)(=O)c2ccc3c(c2)CC(C)N3C(=O)C2CC2)c1 (centres undefined)	-79.6*	nt	?	?	-23.8%[46.1 µM]	-0.2%
CCOC(=O)c1cc(NC(=O)c2cnccn2)cc(C(=O)OCC)c1	-92.5*	?	-8.0%	-6.6%	24.2%[14.3 µM]	9.0%
CN(C)CCOc1ccc(-c2c(-c3ccccc3)sc3ccccc23)cc1	-38.0	nt	12.6µM*	?	nt	?
CCOC(=O)c1cccc(Nc2ncnc3ccccc23)c1	3.5	?	?	nt	-22.1%	39.8µM*
C/C(=N\NC(=O)c1c(C)nc2ccccn12)c1cccc([N+](=O)[O-])c1	-25.7	3.1%[46.1 µM]	2.3%	-14.5%	9.0%	-20.2%
O=C(O)c1ccc(-c2sc(Nc3ccccc3)n[n+]2-c2ccccc2)cc1	67.9	nt	-13.6%	i	nt	-3.0%
CCOC(=O)c1ccc(NC(=O)c2nn(C)c3c2COc2ccccc2-3)cc1	-29.8	?	-17.5%	-25.3%	?	-3.9%
Cc1ccc(-c2c3c(nc4sc(C(N)=O)c(N)c24)CCC3)cc1	-86.8*	-11.2%	-21.9%	nt	1.6%	-24.3%
CC(=O)Oc1cccc(Nc2ncnc3ccccc23)c1	36.4	nt	nt	nt	nt	-7.8%
CC(C)OC(=O)CSc1nnc2c(n1)[nH]c1ccc(F)cc12	-88.0*	-10.3%	nt	nt	?	?
Cc1ccc(NC(=O)C2CCCN(S(=O)(=O)c3cnc[nH]3)C2)cc1F (centres undefined)	61.2	nt	-8.1%	-1.7%	nt	-9.8%
Cc1cc(Nc2cccc(Cl)c2)nc2ccc(NC(=O)Cc3cccc(C(F)(F)F)c3)cc12	-99.4*	nt	-19.4%	-15.2%	-7.8%[46.1 µM]	-14.2%
